Compound activity (PubChem)
SMN2 splice enh: enhancers of SMN2 splice variant expression; HEK293 SMN2-luciferase splicing reporter, luminescence, 30-36 h; Potency, µM (doses to about 46.1 µM), actives largely listed as activators; 2.8% of 210,000 active; also: nearly all actives have a fitted effect of over 55% in size
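qHTS luciferase splicing reporter: luminescence rises when SMN2 exon 7 is included in transfected HEK293 cells. Compound exposure lasted 30-36 h at 37C, with 4.5 mM final sodium butyrate as control, followed by a ONE-Glo read.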
FLuc counter: counter-screen for miR-21 project: firefly luciferase inhibitors or activators; Potency, µM (highest dose often 57.5 µM), usual class: inhibitors; purified FLuc, Km substrates, luminescence inhibition; P08659; 6.9% of 360,000 active; also: nearly all actives have a fitted effect of over 55% in size
Target sequence (P08659 whole entry, looked up): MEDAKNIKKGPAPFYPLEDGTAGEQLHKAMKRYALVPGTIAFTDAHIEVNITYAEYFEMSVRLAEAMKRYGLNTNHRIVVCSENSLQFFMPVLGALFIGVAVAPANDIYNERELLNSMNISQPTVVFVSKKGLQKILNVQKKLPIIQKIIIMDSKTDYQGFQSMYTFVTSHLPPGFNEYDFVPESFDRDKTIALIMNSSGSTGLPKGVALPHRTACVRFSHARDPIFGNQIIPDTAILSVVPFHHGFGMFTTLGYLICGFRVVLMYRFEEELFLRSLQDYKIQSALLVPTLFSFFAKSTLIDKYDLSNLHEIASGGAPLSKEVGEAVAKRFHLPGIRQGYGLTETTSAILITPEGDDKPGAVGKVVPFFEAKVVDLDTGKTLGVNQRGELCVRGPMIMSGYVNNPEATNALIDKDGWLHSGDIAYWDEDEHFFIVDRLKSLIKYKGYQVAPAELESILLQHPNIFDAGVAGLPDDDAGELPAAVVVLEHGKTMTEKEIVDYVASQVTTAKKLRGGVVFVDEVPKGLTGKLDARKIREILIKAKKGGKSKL
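Purified P. pyralis luciferase, 10 nM final, with Km-level 10 uM D-luciferin and 10 uM ATP in 50 mM Tris acetate pH 7.5, 10 mM Mg acetate, 0.01% Tween-20, 0.05% BSA; 6-point qHTS titration about 60 µM downward; luminescence read.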
ELG1 genotox: induces genotoxicity in HEK293T cells with luciferase-tagged ELG1; HEK293T ELG1-luciferase reporter, luminescence, 16 h; Potency, µM (series often up to 46 µM), most hits filed as activators; 1.3% of 330,000 active; AID 504466; also: nearly all actives have a fitted effect of over 60% in size
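Quantitative HTS format in 1536-well plates. HEK293T ELG1-luciferase reporter cells receive test compound and are incubated 16 hr at 37 °C, 5% CO2; ONE-Glo added, 30 min room temperature, then luminescence read.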
Rab9 promoter act: Rab9 promoter activation; AID 485297; Huh7 Rab9 promoter-luciferase reporter, luminescence, 24 h; Potency, µM (highest dose often 9.22 µM), actives largely listed as activators; 2.8% of 320,000 active; also: nearly all actives have a fitted effect of over 60% in size
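Cells were plated at 1500 per well in reduced-serum medium with 10% FBS and left 2 h. Compound in DMSO was then added for 24 h at 37 °C. Reporter signal was read by luminescence after 10 min with luciferase detection reagent.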
NPC1 promoter act: NPC1 promoter activation | Huh7 NPC1 promoter luciferase reporter, 24 h | AID 485313 | 2.4% of 320,000 active | Potency, µM (highest dose often 9.22 µM), most hits filed as activators; also: nearly all actives have a fitted effect of over 60% in size
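Quantitative HTS used a cell-based reporter: Huh7 cells stably bearing the NPC1 promoter upstream of luciferase were treated with compounds for 24 h, and promoter activation was read as luminescence.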
Numbers stand for hits; . = inactive; ? = inconclusive; / = no result shown; [ ] = another dose, or the depositor's remark. Shown are actives, neighbours in structure and some others; about 7.4% of the full set was active somewhere. Calls follow the shape of the dose curve; as a rule, active = well fitted curve in the direction sought with a large enough effect; inconclusive = small, poorly fitted or top-dose-only effect, or another doubt; inactive = no such curve, though single readings can be large; an effect the other way counts as inactive or inconclusive.

SMILES | SMN2 splice enh | FLuc counter | ELG1 genotox | Rab9 promoter act | NPC1 promoter act
Cc1cccc(CNC(=O)c2ccc(NC(=O)N3CCSc4ccccc43)cc2)c1 | . | . | / | / | /
COc1ccc(-c2nc(NC(=O)CSc3nnc4ccccn34)ns2)cc1 | . | 12µM | . | . | .
O=C1c2ccccc2S(=O)(=O)N1CC1CC(c2ccccc2)=NO1 (stereo not drawn) | . | 6µM | 4.1µM | 1.4µM | 3.2µM
COc1ccc(OCCSc2nc(N)cc(=O)[nH]2)cc1 | / | . | . | . | .
O=C(Nc1ccccc1Cl)c1ccc(Cl)cc1Cl | . | 13.5µM | . | . | .
O=C(Nc1ccc(Cl)cn1)c1ccc(Oc2ccccc2)cc1 | / | 3.4µM | ? | 2.2µM | 1.3µM
Cc1cccc(OCC(=O)Nc2ccc(NC(=O)c3ccccc3)cc2)c1 | / | . | . | . | .
CCOc1ccc(-n2c(SCC(=O)Nc3ccc(CC)cc3)nc3c(oc4ccccc43)c2=O)cc1 | . | . | / | / | /
CCCCN(C)C(=O)c1cc2cc3ccc(OC)cc3nc2o1 | / | 3.79µM | ? | 3.55µM | 3.98µM
COC(=O)c1ccc(/C=C2/SC(=S)N(CCCC(=O)Nc3ccccn3)C2=O)cc1 | . | ? | . | . | .
Brc1ccc(CSc2nnc(-c3ccco3)o2)cc1 | 13µM | ? | . | . | .
COC(=O)c1sc(N2C(=O)c3oc4ccccc4c(=O)c3C2c2ccc(O)cc2)nc1C (stereo not drawn) | . | . | / | / | /
CSc1ccccc1-c1nnc(-c2ccc(Cl)c(Cl)c2)o1 | . | 7.6µM | ? | ? | ?
Cc1ccc(-n2nnc3c(SCC(=O)NCc4ccco4)ncnc32)cc1 | . | 13.5µM | . | . | .
Cc1ccc(-n2ncc3c(N4CCN(Cc5ccccc5)CC4)ncnc32)cc1C | / | . | / | / | /
CCn1c2ccccc2c2cc(NC(=O)N3CCOCC3)ccc21 | ? | .[2.3 µM] | ? | 3.5µM | ?
Cc1ccc(Cl)cc1NC(=O)c1cc(-c2ccc3c(c2)OCCO3)on1 | / | 1.3µM | / | / | /
C(=C\c1nc(-c2ccccc2)no1)/c1ccccc1 | 10µM | 1.3µM | ? | 0.56µM | 1.6µM
COc1cc(C(=O)Oc2ccc3ccc(O)cc3c2)cc(OC)c1OC | / | . | ? | . | .
Cc1ccc2nc(NC(=O)CCCC(=O)O)sc2c1 | . | 5.4µM | . | . | .
Cc1nc2ccc(S(=O)(=O)NC(C(=O)N3CCN(c4cccc(Cl)c4)CC3)C(C)C)cc2s1 (stereo not drawn) | . | . | / | / | /
O=C1OC(c2ccccc2)=C/C1=C/N1CCCCC1 | ? | 6µM | ? | 2.5µM | 2.5µM
Cc1cc(=O)[nH]c(N/N=C/c2ccc(F)cc2)n1 | / | ? | . | . | .
O=C(CSc1nc(-c2ccccc2)c2ccccc2n1)Nc1ccc(F)cc1 | . | . | / | / | /
O=C(O)COCc1nc2ccccc2s1 | / | . | . | . | .
SMILES | SMN2 splice enh | FLuc counter | ELG1 genotox | Rab9 promoter act | NPC1 promoter act
CCOc1ccc(Cn2nnc3c(=O)[nH]c(C4CCN(C(=O)c5ccccc5)CC4)nc32)cc1 | . | . | / | / | /
Cc1ccccc1OCc1nc2c3cnn(-c4cccc(F)c4)c3ncn2n1 | . | . | / | / | /
Cc1occc1-c1nnc(SC(C)C(=O)Nc2ccccc2F)o1 (stereo not drawn) | / | . | ? | 2.8µM | ?
CC(=O)c1ccc(OCc2ccccc2)c(C)c1O | ? | 16.9µM | ? | . | .
Cc1cccc(/C(N)=N/OC(=O)CCCc2ccccc2)c1 | / | 9.5µM | ? | . | .
Cc1ccc(NC(=O)c2cc3nc(C)cc(C)n3n2)cc1 | 11µM | 4.8µM | 1.5µM | 0.89µM | 0.63µM
COc1cc(OC)c(C(=O)O/N=C(\N)c2ccc(C)cc2)cc1OC | / | ? | . | . | .
S=C(NCCc1ccccc1)Nc1ccc(Nc2ccccc2)cc1 | / | . | . | . | .
COc1ccc2c(c1)C(=O)CC(c1ccc(OC)c(OC)c1)O2 (stereo not drawn) | / | . | . | . | .
COc1ccc(-n2nc(C(=O)NCC(=O)N3CC(C)CC(C)C3)c3ccccc3c2=O)cc1 (stereo not drawn) | / | 19µM | . | . | .
Cc1ccc(Cl)cc1N1CCN(C(=O)c2cnc(N3CCOCC3)c3ccccc23)CC1 | / | . | / | / | /
COC(=O)Cc1ccc(NC(=O)c2ccc(C(C)(C)C)cc2)cc1 | . | 1.35µM | . | . | .
O=C(c1ccco1)N1N=C(c2cccs2)CC1c1cc([N+](=O)[O-])ccc1O (stereo not drawn) | / | 17µM | . | . | .
CCOc1ccc2oc(C(=O)Nc3cc(C)ccn3)c(C)c2c1 | / | 0.338µM | ? | 0.501µM | 0.631µM
Cc1cccc(/C(N)=N/OC(=O)c2cccs2)c1 | ? | 0.76µM | ? | 1.3µM | 1.1µM
COc1cc(OC)c(N(C)C(=O)Nc2cn(CC(C)C)c(=O)c3ccccc23)cc1Cl | / | . | / | / | /
O=C(CCC1N=C2c3ccccc3N=C(SCc3ccc(Cl)cc3)N2C1=O)NC1CCCCC1 (stereo not drawn) | . | . | / | / | /
Cc1cccc(N2CCN(C3(c4ccccc4)C(=O)c4ccccc4C3=O)CC2)c1C | / | . | / | / | /
Cc1ccccc1Nc1nc(-c2ccccc2)c(C(=O)Nc2cccnc2)s1 | . | 15.1µM | . | . | .
Cc1cccc(C)c1NC(=O)N1CCC(C(N)=O)(N2CCCCC2)CC1 | . | . | / | / | /
CSCCC(NS(=O)(=O)c1ccc2c(c1)oc(=O)n2C)C(=O)N1CCN(c2cccc(Cl)c2)CC1 (stereo not drawn) | / | . | / | / | /
Cc1ccc(NC(=O)Cc2ncon2)cc1Cl | / | 15.1µM | . | . | .
COc1cc(NC(=O)c2ccc(C)cc2)c(OC)cc1NC(=O)CN1CCCCC1 | . | 19µM | . | . | .
CCCCC[C@H](O)/C=C/C=C/C/C=C\CCCC(=O)O | . | / | / | / | /
CCCc1ccc2oc(C(=O)NCCc3nc(C(=O)OCC)cs3)c(C)c2c1 | / | 13.5µM | . | 2µM | 3.98µM
SMILES | SMN2 splice enh | FLuc counter | ELG1 genotox | Rab9 promoter act | NPC1 promoter act
COc1ccc(/C=C/c2nnc(NC(=O)CC(C)C)s2)cc1 | / | ? | . | . | .
Cc1ccc(S(=O)(=O)CC(=O)Nc2nc3ccccc3s2)cc1 | / | . | . | . | .
Cc1ccc(NC(=O)/C=C/C(=O)O)c([N+](=O)[O-])c1 | . | . | . | . | .
CCCC(=O)Nc1ccc(-c2csc(N/N=C\c3ccncc3)n2)cc1 | / | 3µM | . | ? | ?
CC(C)(C)c1csc(NC(=O)CS(=O)(=O)c2ccccc2)n1 | / | ? | ? | . | .
COc1ccc(-c2cc3c(nn2)-c2ccccc2C3=O)cc1 | 1.1µM | 0.17µM | . | 0.1µM | ?
C=C(Nc1ccc(OC)cc1)C(=O)OC | . | / | / | / | /
COc1ccc(/C=C/C(=O)CCC(=O)O)cc1 | / | 6.7µM | . | 2.8µM | ?
C/C(=N\N=C\c1ccc(N(C)C)cc1)c1cccc([N+](=O)[O-])c1 | 14.1µM | 2.13µM | ? | 2.82µM | 3.55µM
Cc1nc2c(-c3ccccc3)c(C)[nH]n2c(=O)c1Cc1ccc(Br)cc1 | . | . | / | / | /
